Here are results for eight molecules from PubChem BioAssay (NCI).

The structures appear in SMILES notation. This is part of a sample that, as a whole, favours compounds with a hit. Of some 83,000 tested, about 20% had one in any assay.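 Assay: single dose, 48 h. Readout: percent growth (0 = no net growth; negative = cell death). Active: <10.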 A number with no mark means an inactive call. Activity calls are given as the source filed them.

Among the test systems are SK-MEL-2 melanoma; EKVX NSCLC; SN12C renal; UO-31 renal; TK-10 renal; ACHN renal; CAKI-1 renal; A498 renal; CCRF-CEM leukemia; MOLT-4 leukemia; OVCAR-8 ovarian; OVCAR-5 ovarian; OVCAR-4 ovarian; SK-OV-3 ovarian; IGROV1 ovarian; OVCAR-3 ovarian; HS 578T breast; NCI/ADR-RES ovarian; RPMI-8226 leukemia; SR leukemia.
Holding throughout (assay): NCI-60 one-dose screen, 48 h (100 = growth as untreated, 0 = no growth, -100 = all killed)
What all share (conditions): 10 µM unless noted

`CCOC(=O)c1[nH]c(C)c(C(=O)OCc2ccccc2C#N)c1C`: the growth in the assay with SK-MEL-2 melanoma is 82.3%; in the assay on EKVX NSCLC, 114%; with SN12C renal it was 95%; with UO-31 renal, 88.3%; with TK-10 renal, 90.9%; in the assay with ACHN renal it was 87.4%. Also, the growth was 82.1% in the assay on CAKI-1 renal; 79.3% with A498 renal; 92.4% with CCRF-CEM leukemia; 78.8% in the assay with MOLT-4 leukemia; 70.5% with OVCAR-8 ovarian; 105% in the assay on OVCAR-5 ovarian. In addition, the growth in the assay on OVCAR-4 ovarian is 85.8%; with SK-OV-3 ovarian, 88.3%; in the assay with IGROV1 ovarian, 44.6%; in the assay on OVCAR-3 ovarian, 62.5%; in the assay with HS 578T breast, 49.1%; in the assay on NCI/ADR-RES ovarian, 14.9%.
As to `COc1ccc(/C=C(\C#N)n2nnc3c(F)cccc32)cc1`, the growth is 24.1% in the assay with SK-MEL-2 melanoma; 32.3% in the assay with EKVX NSCLC; 24.2% with SN12C renal; 39.4% with UO-31 renal; 45.3% in the assay with TK-10 renal; 28.3% in the assay with ACHN renal. The growth is 24.8% in the assay with CAKI-1 renal; -29.1% (active) in the assay on A498 renal; 18.9% in the assay with CCRF-CEM leukemia; 14.4% in the assay with MOLT-4 leukemia; 17.9% in the assay on RPMI-8226 leukemia; 16.3% in the assay with OVCAR-8 ovarian. Moreover, the growth in the assay on OVCAR-5 ovarian is 15.7%; in the assay on OVCAR-4 ovarian, 37.8%; in the assay on SK-OV-3 ovarian, 39%; with HS 578T breast, -4.6% (active); in the assay on NCI/ADR-RES ovarian, 0.281% (active).
Turning to `CCCCN(C)N=Nc1ccc(C(N)=O)cc1`, the growth is 107% with SK-MEL-2 melanoma; 96.2% in the assay on EKVX NSCLC; 96.7% with SN12C renal; 57.1% with UO-31 renal; 111% with TK-10 renal; 107% in the assay with ACHN renal. Besides, the growth in the assay with CAKI-1 renal is 59%; in the assay with CCRF-CEM leukemia, 110%; in the assay on MOLT-4 leukemia it was 87.7%; with RPMI-8226 leukemia, 114%; in the assay on OVCAR-8 ovarian, 107%; in the assay on OVCAR-5 ovarian, 99.2%. In addition, the growth was 107% in the assay with OVCAR-4 ovarian; 121% with SK-OV-3 ovarian; 89.1% in the assay with IGROV1 ovarian; 103% in the assay with OVCAR-3 ovarian; 101% in the assay on HS 578T breast; 106% with NCI/ADR-RES ovarian.
In the case of `COc1ccc(-c2cc3c4c(nc5ccccc5c4c2)CC(c2cc(OC)c(OC)c(OC)c2)O3)cc1` (configuration not stated), the growth with SK-MEL-2 melanoma was 66.3%; in the assay with EKVX NSCLC, 65%; with SN12C renal, 32.3%; in the assay on UO-31 renal, -26.3% (active); in the assay with TK-10 renal, 7.8% (active); in the assay on ACHN renal, -46% (active). In addition, the growth in the assay on CAKI-1 renal is 1.26% (active); with CCRF-CEM leukemia, 99.1%; in the assay on MOLT-4 leukemia it was 102%; in the assay on RPMI-8226 leukemia it was 25.1%; in the assay with OVCAR-8 ovarian, 32%; with OVCAR-5 ovarian, 18.4%. In addition, the growth was -9.24% (active) with OVCAR-4 ovarian; 20.2% in the assay on SK-OV-3 ovarian; 52.5% in the assay with IGROV1 ovarian; 41.9% with OVCAR-3 ovarian; 13.2% in the assay with HS 578T breast; 41.4% with NCI/ADR-RES ovarian.
For the molecule `COc1nc2ccccc2cc1-c1nc2c(cnn2-c2ccccc2)c(=O)[nH]1`, the growth with SK-MEL-2 melanoma is 12.9%; with EKVX NSCLC, 58.5%; in the assay with SN12C renal, 65.8%; in the assay with UO-31 renal it was 40.2%; in the assay with TK-10 renal, 72%; in the assay with ACHN renal, 57.6%. For the same molecule, the growth was 42.1% with CAKI-1 renal; 21.1% with CCRF-CEM leukemia; 40.4% in the assay on MOLT-4 leukemia; 44.2% with RPMI-8226 leukemia; 63.3% with OVCAR-8 ovarian; 79.5% in the assay on OVCAR-5 ovarian. Further, the growth with OVCAR-4 ovarian was 76.2%; with SK-OV-3 ovarian, 53.8%; in the assay with IGROV1 ovarian it was 48.1%; with OVCAR-3 ovarian, 7.05% (active); with HS 578T breast it was 50.2%; in the assay with NCI/ADR-RES ovarian it was 40.7%.
Take `Cc1cccc2c(=O)c3c(sc12)c(NCc1ccccc1)nc1ccccc13`: the growth was 101% with SK-MEL-2 melanoma; 89.7% with EKVX NSCLC; 93.6% in the assay with SN12C renal; 66.5% with UO-31 renal; 105% with TK-10 renal; 90.9% in the assay on ACHN renal. In addition, the growth is 76.4% with CAKI-1 renal; 100% in the assay with CCRF-CEM leukemia; 92.1% in the assay on MOLT-4 leukemia; 74.4% in the assay with SR leukemia; 100% with OVCAR-8 ovarian; 75.6% in the assay with OVCAR-5 ovarian. Besides, the growth in the assay on OVCAR-4 ovarian was 87.6%; in the assay with SK-OV-3 ovarian, 88.7%; in the assay on IGROV1 ovarian it was 74.3%; in the assay on OVCAR-3 ovarian it was 106%; in the assay on HS 578T breast, 98.7%; with NCI/ADR-RES ovarian, 97.2%.
For the molecule `CC/C=C\C[C@@H]1C/C=C2/C(=O)C=C[C@H]2C/C=C\CCCC(=O)O1`, the growth is -39.2% (active) in the assay with SK-MEL-2 melanoma; -25.1% (active) with EKVX NSCLC; -28.8% (active) in the assay with SN12C renal; -91.9% (active) with UO-31 renal; -42.5% (active) in the assay on TK-10 renal; -86.2% (active) with ACHN renal. Further, the growth in the assay on CAKI-1 renal is 9.49% (active); in the assay with A498 renal it was -88.4% (active); in the assay on CCRF-CEM leukemia, -28.7% (active); with MOLT-4 leukemia it was -24.9% (active); in the assay on OVCAR-8 ovarian, 4.94% (active); with OVCAR-5 ovarian it was -32.8% (active). Also, the growth is 5.92% (active) in the assay on OVCAR-4 ovarian; -8.9% (active) with SK-OV-3 ovarian; -95.4% (active) with OVCAR-3 ovarian; -1.47% (active) in the assay with HS 578T breast; 10.9% with NCI/ADR-RES ovarian.
In the case of `CC1=C([Se]CC(OC(=O)[C@@H](CSSC(C)(C)C)NC(=O)OC(C)(C)C)C(=O)NC(C)(C)C)C(=O)c2ccccc2C1=O` (some centres not stated), the growth with SK-MEL-2 melanoma is 7.82% (active); with EKVX NSCLC it was -74.2% (active); with SN12C renal, -73.3% (active); in the assay on UO-31 renal, 15.4%; with TK-10 renal it was -96% (active); with ACHN renal it was -83% (active). Further, the growth was -52.1% (active) in the assay with CAKI-1 renal; -28.9% (active) in the assay with A498 renal; -21.6% (active) in the assay with CCRF-CEM leukemia; 15.8% in the assay with MOLT-4 leukemia; -73.7% (active) in the assay with OVCAR-8 ovarian; -75.8% (active) in the assay with OVCAR-5 ovarian. Also, the growth is -92.9% (active) with OVCAR-4 ovarian; -100% (active) in the assay on SK-OV-3 ovarian; 8.36% (active) in the assay with IGROV1 ovarian; -99.2% (active) in the assay with OVCAR-3 ovarian; -11.2% (active) in the assay with HS 578T breast; -78.9% (active) in the assay with NCI/ADR-RES ovarian.
